The source of these data is PubChem BioAssay (NCI).

About 83,000 compounds went through this panel and 20% of them were active in at least one assay; those are over-represented in the sample as a whole.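 Treatment: one concentration, 48 hours, 96-well format. Scoring: percent growth, with anything below 10 considered active.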 Activity calls are given as the source filed them.

The test relates to SF-295 CNS. Kind of test: NCI-60 one-dose screen, 48 h (100 = growth as untreated, 0 = no growth, -100 = all killed). Conditions: 10 µM unless noted.
With `NC1=NC(c2cccc(Br)c2)c2sc3ccc(Cl)cc3c2N1` (stereo not drawn), the growth is 103% (inactive).

With `CCCCn1c(-c2ccc(-c3nc(-c4ccc(Cl)cc4)no3)cc2)nc(-c2ccccc2)c1-c1ccccc1`, the growth was 79% (inactive).

`CCc1ccccc1-n1c(N)c(C#N)c(-c2ccc(Cl)cc2)c(C#N)c1=O`: the growth was 99.3% (inactive).

In the case of `Cc1ccc(/C=N\NC(=O)c2[nH]c3ccc(F)cc3c2-c2ccccc2)cc1`, the growth is -6.59% (active).

In the case of `COc1ccc(/C=C/c2c(C(=O)/C=C/c3ccc(C(F)(F)F)cc3)c(C)nc3ccccc23)cc1`, the growth is -49.3% (active).

With `Cc1c(C(=O)/C=C/Nc2c(Cl)cc(S(N)(=O)=O)cc2Cl)sc2nc3ccccc3n12`, the growth was 101% (inactive).

Take `CC(=O)N1N=C(c2ccc(Nc3nc(Nc4ccc(F)cc4)nc(Nc4ccc(Cl)cc4)n3)cc2)CC1c1ccc(Cl)cc1` (stereo not drawn): the growth was 123% (inactive).

As to `COc1ccccc1/C=C1\Oc2cc(OCCN3CCC(Cc4ccccc4)CC3)ccc2C1=O`, the growth is 96.6% (inactive).

On to `Cc1nc2ccccc2c(/C=C/c2ccccc2)c1C(=O)/C=C/c1ccc(C(F)(F)F)cc1`, for which the growth was -74.2% (active).

`Cc1[nH]c(C(=O)Nc2ccc(C(=O)N3CCNCC3)cc2OC(C)C)c(Cl)c1Cl`: the growth is 107% (inactive).

Consider `CN1C(=O)N(C)C2Nn3c(s/c(=C\c4ccccc4)c3=O)=NC21` (stereo not drawn), for which the growth was 104% (inactive).

Turning to `COc1ccc([C@H]2c3cc(OC)c(OC)cc3C=C(C=O)C2CO)cc1OC` (stereo partly drawn), the growth was 12.7% (inactive).

As for `O=c1n(Cc2ccc3ccccc3c2)ccn1Cc1ccc2ccccc2c1`, the growth was 94.5% (inactive).

Turning to `N/C(=N\c1nc2ccccc2s1)NC(=O)Nc1cccc2ccccc12`, the growth is 33.3% (inactive).

Turning to `O=C(N=c1oc2ccccc2cc1-c1cc2ccccc2[nH]1)Nc1ccc(Cl)cc1`, the growth was 111% (inactive).

For `Fc1cc(-c2nnc3sc(-c4ccc(Cl)cc4Cl)nn23)c(Cl)cc1Cl`, the growth is 78.4% (inactive).

Regarding `CSc1ccc2c(c1)c(CCN)c(C)n2Cc1ccc(Cl)c(Cl)c1`, the growth is -90.9% (active).

Regarding `OC(c1ccccc1)C(NC(Cc1ccccc1)c1ccccc1)c1ccccc1` (stereo not drawn), the growth was 93.1% (inactive).

For the compound `O=C(/C=C/c1ccc([N+](=O)[O-])o1)NNC(=O)c1cc2ccccc2cc1O`, the growth is 54.8% (inactive).

For `CCCCCCCCCCCCCCCCCCOc1ccccc1CC(=O)OCC[N+](CC)(CC)CC`, the growth is 27.9% (inactive).

`Cc1c(C(=O)NCCN2CCOCC2)cn2ncnc(Oc3ccc(NC(=O)Nc4ccc(Cl)c(C(F)(F)F)c4)cc3)c12`: the growth is -29.3% (active).

As to `Cc1ccc2c(n1)C(=O)C(Cl)=C(Nc1ccccc1C(C)C)C2=O`, the growth was 101% (inactive).

As for `Nc1cc2c(cc1Br)-c1cc(Cl)ccc1C2=O`, the growth is 106% (inactive).

With `Cc1nn(-c2ccccc2)c2c1N=c1s/c(=C\c3ccc(C(F)(F)F)cc3)c(=O)n1CN2`, the growth is 84% (inactive).

On to `COc1ccc2c(c1)/C(=C/c1sc(=S)n(Cc3ccco3)c1O)C=N2`, for which the growth is 27.8% (inactive).

For `COc1nc2ccccc2cc1-c1nc2c(cnn2-c2ccccc2)c(=O)[nH]1`, the growth was 43.8% (inactive).

For the compound `Cc1[nH]c(C(=O)Nc2ccc(C(=O)NCCN)cc2OC(C)C)c(Cl)c1Cl`, the growth is 89.7% (inactive).

On to `CC(C)c1cc(C(C)C)c(S(=O)(=O)Oc2ccc(NC(=O)c3ccc(Cl)cc3)cc2)c(C(C)C)c1`, for which the growth is 11.4% (inactive).

Regarding `CN1C(=O)CNC(=O)[C@H](NC(=O)c2nc3ccccc3cc2O)CSSC[C@H]1C(=O)NCCCc1nc2ccccc2cc1O`, the growth is 91.9% (inactive).

Regarding `O=S(=O)(Nc1ccc(-c2nc(-c3cccc(OCCN4CCOCC4)c3)c(-c3ccnc(Br)c3)[nH]2)cc1)c1ccccc1`, the growth is 2.79% (active).

Consider `COc1ccc(-c2cc3c4c(nc5ccccc5c4c2)CC(c2cc(OC)c(OC)c(OC)c2)O3)cc1` (stereo not drawn), for which the growth was 42% (inactive).

Regarding `COc1ccc(/C=N/Nc2cc(=O)[nH]c3ccc(Cl)cc23)cc1`, the growth was 72.6% (inactive).

Take `COc1ccc(S(=O)(=O)n2c3ccccc3n3ncc(-c4nnc(C)o4)c23)cc1`: the growth was 6.74% (active).

In the case of `CCc1cccc2c3c(sc12)C(c1ccc(Cl)cc1)C(C#N)=C(N)O3` (stereo not drawn), the growth was 2.87% (active).

With `Clc1ccc(C(/C=C/c2sc(Cl)nc2Cl)=N/Nc2cc(Cl)cc(Cl)c2)cc1`, the growth was 104% (inactive).

For `NCCCNc1nc2ccccc2c2c(=O)c3cc(OC(F)(F)F)ccc3sc12`, the growth is 33.4% (inactive).

Regarding `Cc1cc(-c2cc(C)c(N)cc2C)c(C)cc1N`, the growth is 84.1% (inactive).

On to `O=C(Nc1ccc(F)cc1F)c1cc(F)ccc1O`, for which the growth is 6.99% (active).
